From PubChem BioAssay (EPA / NIEHS)
Calls of active or inactive are those of the source. The calls were made as follows: active = hit-call score of the fitted dose curve at least 0.9, where 1 is the maximum; inactive = score below 0.9.

Experiment: ATG_RORE_CIS: Attagene CIS-FACTORIAL HepG2 Assay for human RAR-related Orphan Receptor Element (RORE) (AID 2282959)
Settings: HepG2 Attagene cis-factorial RORE reporter, mRNA; actives raise or lower the signal
Method: ATG_CIS is a cell-based, multiplexed-readout assay that uses HepG2, a human liver cell line, with measurements taken at 24 hours after chemical dosing in a 24-well plate.ATG_RORE_CIS is one of 52 assay component(s) measured or calculated from the ATG_CIS assay. It is designed to make measurements of mRNA induction, a form of inducible reporter, as detected with fluorescence intensity signals by Reverse transcription polymerase chain reaction (RT-PCR) and Capillary electrophoresis technology.Data from the assay component ATG_RORE_CIS was analyzed into 1 assay endpoint. This assay endpoint, ATG_RORE_CIS, was analyzed with bidirectional fitting relative to DMSO as the negative control and baseline of activity. Using a type of inducible reporter, measures of mRNA for gain or loss-of-signal activity can be used to understand the reporter gene at the transcription factor-level as they relate to the gene RORA and RORB and RORC. Furthermore, this assay endpoint can be referred to as a primary readout, because this assay has produced multiple assay endpoints where this one serves a reporter gene function. To generalize the intended target to other relatable targets, this assay endpoint is annotated to the nuclear receptor intended target family, where the subfamily is orphan.
Human liver HepG2 cells are transiently transfected with multiple reporter transcription units (MRTUs) in 6-well plates using FuGene 6 reagent (Roche; 3 ml FuGene/1 mg DNA). The MRTU constructs are regulated by a cis-regulating element (promoter). […] A major difference between the CIS and TRANS system is that in CIS activities of endogenous TFs are measured, whereas the TRANS assay evaluates changes in activities of exogenous, chimeric NR-Gal4 proteins. […] At the end of 24 hour incubation, total RNA was isolated using TriZol reagent (Invitrogen). The isolated RNA is then reverse-transcribed using oligo(dT) primer and Mo-MLV reverse transcriptase (Invitrogen) with DNAse I (Ambion) treatment for 30 min. The one-tenth of the produced cDNA was amplified by PCR using Taq DNA polymerase (Invitrogen) and two reporter sequence-specific primers. The PCR products were fluorescently labeled by primer extension with 6-arboxyfluorescein (6-FAM) 5'-labeled reporter sequence-specific primer (2 min at 95 C, 20 s at 68 C and 10 min at 72 C) and these products were digested with 5U of HpaI (New England Biolabs) for 2h at 37 C. The fragments were purified using Qiaquick PCR columns (Qiagen), analyzed on an ABI 3130xL genetic analyzer (Applied Biosystems) with peak positions identified by using a set of X-rhodamine (ROX)-labeled MapMarker1000 molecular weight standards (BioVentures). The raw capillary electrophoresis data was processed using Attagraph software (Attagene).

Row | SMILES | outcome | AC50
1 | Cc1cnccn1 | inactive | 
2 | NCC(F)(F)C(F)(F)C(F)(F)C(F)(F)C(F)(F)C(F)(F)C(F)(F)C(F)(F)F | inactive | 
3 | O=C(O)C(F)(F)C(F)(F)C(F)(F)OC(F)(C(F)(F)F)C(F)(F)F | inactive | 
4 | COCCOCCC[Si](C)(O[Si](C)(C)C)O[Si](C)(C)C | inactive | 
5 | F[Si-2](F)(F)(F)(F)F | inactive | 
6 | O=C=NCc1cccc(CN=C=O)c1 | inactive | 
7 | CO[Si](CCCOCC1CO1)(OC)OC (stereo not given) | inactive | 
8 | C[Si](Cl)(Cl)CCC(F)(F)C(F)(F)C(F)(F)C(F)(F)C(F)(F)C(F)(F)F | inactive | 
9 | CC(C)C(=O)OCc1ccccc1 | inactive | 
10 | O=S(=O)(OCC(F)(F)F)C(F)(F)C(F)(F)C(F)(F)C(F)(F)F | inactive | 
11 | C#CC(O)CCC (stereo not given) | inactive | 
12 | CCc1cc(Cc2cc(CC)c(N)c(CC)c2)cc(CC)c1N | inactive | 
13 | CC1=CC2C3C=CC(C3)C2C1C (stereo not given) | inactive | 
14 | O=C1C=CC(=O)N1c1ccc(Cc2ccc(N3C(=O)C=CC3=O)cc2)cc1 | inactive | 
15 | O=c1cccc[nH]1 | inactive | 
16 | NC(=O)C(F)(F)C(F)(F)C(F)(F)C(F)(F)C(F)(F)C(F)(F)C(F)(F)F | inactive | 
17 | CC(=O)c1ccccc1N | inactive | 
18 | O=C(c1ccccc1)c1ccc(Cl)cc1 | inactive | 
19 | c1ccc(C[P+](c2ccccc2)(c2ccccc2)c2ccccc2)cc1 | inactive | 
20 | O=S(=O)(O)c1ccc(Cl)cc1 | inactive | 

Row | SMILES | outcome | AC50
21 | Cc1ccc(S(=O)(=O)C(I)I)cc1 | inactive | 
22 | CSc1ccc(O)cc1C | inactive | 
23 | COC(F)(C(F)F)C(F)(F)F (stereo not given) | inactive | 
24 | COc1ccccc1C=O | inactive | 
25 | C=C(C)C(=O)OCC(F)(F)C(F)(F)C(F)(F)C(F)F | inactive | 
26 | CC(C)OC=O | inactive | 
27 | NC(=O)C(F)(F)C(F)(F)C(F)(F)C(F)(F)C(N)=O | inactive | 
28 | CC(C)=CCCC(C)O (stereo not given) | inactive | 
29 | OCCCc1cccnc1 | inactive | 
30 | O=C(c1ccccc1)c1ccc(O)cc1O | inactive | 
31 | CC(O)C#CC(C)O (stereo not given) | inactive | 
32 | O=C(O)CCC(F)(F)C(F)(F)C(F)(F)C(F)(F)C(F)(F)C(F)(F)C(F)(F)F | inactive | 
33 | CC(C)(C)C(=O)C1C(=O)c2ccccc2C1=O | inactive | 
34 | CCN(CC)c1ccc(C=O)c(O)c1 |  | 38.1 µM (active)
35 | O=C1C=CC(=O)N1c1ccccc1 | inactive | 
36 | OC(O)C(F)(F)C(F)(F)F | inactive | 
37 | OCCCCC(F)(F)C(F)(F)C(F)(F)C(F)(F)F | inactive | 
38 | CC(=O)CCC(C)C | inactive | 
39 | Nc1cccnc1N | inactive | 
40 | NC(=O)C(F)(F)C(F)(F)C(F)(F)F | inactive | 
